Compound activity from PubChem BioAssay.
This is a sample that favours compounds with a hit; in the whole collection about 3.1% have one here.
Tau FP inhib: qHTS for Inhibitors of Tau Fibril Formation, Fluorescence Polarization. Microtubule-associated protein tau (Homo sapiens), P10636. K18 P301L tau heparin fibrillization, Alexa594 FP, 6 h. Potency, µM (top dose mostly 57.7 µM), for the others: at the top dose activity, negative = inhibition, actives largely listed as inhibitors. 280,000 tested, 0.39% active. AID 1468, 2008; note: nearly all actives have a fitted effect of over 55% in size
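Steps: dispense K18 P301L tau (15 uM plus 0.24 uM Alexa 594 tracer, final) in pH 7 sodium acetate; add compound; add heparin (20 uM final); incubate 6 hr, 37 C; add ThT (30 uM final); after 1 hr ambient, read FP.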
TR SRC2 fluor cs: Total Fluorescence Counterscreen for Inhibitors of the Interaction of Thyroid Hormone Receptor and Steroid Receptor Coregulator 2. TRb/SRC2 Texas Red total fluorescence interference. Potency, µM (highest dose often 106 µM), for the others: at the highest dose fluorescence change, negative = quenching. 280,000 tested, 0.29% active. AID 1479, 2009; active = well fitted curve in either direction with a large enough effect; inconclusive = small, poorly fitted or top-dose-only effect
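Human TRb ligand-binding domain at 0.6 uM with 20 nM Texas Red SRC2 peptide in Tris buffer containing 1 uM T3 and 5% DMSO, incubated with compound 5 h at ambient temperature. Total fluorescence (555/632 nm) calculated as parallel + 2 × perpendicular.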
Tau fibril ThT: qHTS for Inhibitors of Tau Fibril Formation, Thioflavin T Binding; AID 1460, 2008; Microtubule-associated protein tau (Homo sapiens), P10636; Potency, µM (doses to about 57.4 µM), inactives show top-dose activity, negative = inhibition, usual class: inhibitors; 270,000 tested, 2.1% active; recombinant tau K18 P301L, heparin-induced fibrillization, ThT fluorescence; note: nearly all actives have a fitted effect of over 55% in size
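Fibril formation assay: tau K18 P301L at 15 uM with trace Alexa 594 label, heparin inducer 20 uM, pH 7 sodium acetate buffer, 37 C for 6 hr; endpoint ThT signal.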
Tau fluor counter: Counterscreen qHTS for Inhibitors of Tau Fibril Formation, Fluorescence Polarization; Potency, µM (titrated, usually from 57.7 µM), for the others: top-dose activity change, negative = decrease; tau K18 P301L Alexa594 fluorescence, heparin fibrillization; 280,000 tested, 0.93% active; note: nearly all actives have a fitted effect of over 55% in size
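Human tau K18 P301L (15 uM unlabeled, 0.24 uM Alexa 594-labeled) in 100 mM sodium acetate pH 7 with 20 uM heparin, 6 hr at 37 C. ThT 30 uM added, 1 hr ambient; Alexa 594 FP and total fluorescence read at 555/632 nm.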
TRb SRC2 PPI: qHTS for Inhibitors of the Interaction of Thyroid Hormone Receptor and Steroid Receptor Coregulator 2; 280,000 tested, 0.065% active; Potency, µM (series often up to 106 µM), inactives show top-dose activity change, negative = inhibition, usual class: inhibitors; TRbeta-SRC2 peptide binding, fluorescence polarization; receptor liganded with 1 µM T3; Thyroid hormone receptor beta (Homo sapiens), P10828;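 note: plate controls were bound peptide for no effect and peptide without receptor for full effect; nearly all actives have a fitted effect of over 50% in size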
Target sequence (P10828 whole entry, looked up): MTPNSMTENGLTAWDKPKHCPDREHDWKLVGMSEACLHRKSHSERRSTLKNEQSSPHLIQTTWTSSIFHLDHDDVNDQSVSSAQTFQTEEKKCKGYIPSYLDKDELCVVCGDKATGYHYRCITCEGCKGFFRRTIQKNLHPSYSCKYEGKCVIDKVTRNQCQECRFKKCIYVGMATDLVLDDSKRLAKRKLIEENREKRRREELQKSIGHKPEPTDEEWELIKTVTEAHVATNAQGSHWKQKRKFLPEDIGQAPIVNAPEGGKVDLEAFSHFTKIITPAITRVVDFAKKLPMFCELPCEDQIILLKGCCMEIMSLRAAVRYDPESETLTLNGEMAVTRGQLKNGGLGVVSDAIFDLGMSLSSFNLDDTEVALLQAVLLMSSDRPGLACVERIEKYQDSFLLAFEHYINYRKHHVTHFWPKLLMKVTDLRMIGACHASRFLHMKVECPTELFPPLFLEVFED
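A fluorescence polarization screen tested compounds at multiple concentrations against complex formation between 0.6 uM TRb ligand-binding domain and 20 nM Texas Red SRC2 peptide, with 1 uM T3 present; readout after 5 hr.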
* marks the source's active call; other numbers are inactive results; u = inconclusive; x = not tested or not shown; [ ] = dose if it differs, or a comment. Unless noted, calls come from the whole dose curve; as a rule, active = well fitted curve in the direction sought with a large enough effect; inconclusive = small, poorly fitted or top-dose-only effect, or another doubt; inactive = no such curve, though single readings can be large; an effect the other way counts as inactive or inconclusive. Unless noted, % is set by controls: 0 for no effect and ±100 for the full control effect; potency is the fitted concentration of half-maximal effect.

SMILES	Tau FP inhib	TR SRC2 fluor cs	Tau fibril ThT	Tau fluor counter	TRb SRC2 PPI
CCOCCCNC(=O)/C(C#N)=C/c1cc(OC)c(O)c([N+](=O)[O-])c1	10%	-1%	14µM*	-11%	-13%
O=C(Nc1nc(-c2cccnc2)cs1)c1cccc([N+](=O)[O-])c1	4%	2%	-7%	-7%	4%
Cc1ccccc1CN1C(=O)c2ccccc2S(=O)c2ccc(C(=O)N3CCOCC3)cc21 (stereo unspecified)	-3%	3%	1%	-9%	0%
COCC(=O)NCCSc1c(C)[nH]c2ccccc12	2%	0%	2%	5%	-29%
Cc1ccc(C(=O)NCCSc2c[nH]c3ccccc23)cc1C	6%	-1%	u	16µM*[quencher]	-7%
O=C(CO/N=C/c1cccc([N+](=O)[O-])c1)NC1CCCCC1	-3%	u	-6%	-10%	-10%
Cc1n[nH]c(=S)n1/N=C/c1ccc(-c2ccccc2[N+](=O)[O-])o1	7%	0%	u	-21%	-4%
O=C1/C(=C/c2ccccc2)CCC1C1CCCC1 (stereo unspecified)	-1%	-3%	u	-13%	-8%
CCc1nn2c(=O)cc(COc3ccc(/C=C4\C(=N)N5N=C(CC(C)C)SC5=NC4=O)cc3)nc2s1	-4%	-6%	u	-2%	-8%
CCC1CN(C(=O)N2CCC(C(=O)NCCCc3ccccc3)CC2)c2cc(C)ccc2O1 (stereo unspecified)	u	-20%	-6%	-19%	7%
O=C1OC(Nc2ccc3c(c2)OCO3)c2ccccc21 (stereo unspecified)	u	-2%	13µM*	u	5%
O=C(O)CCC(=O)Nc1ccc(-n2ccc(C(F)(F)F)n2)cc1	-6%	-2%	x	-7%	-7%
CCOc1cccc(C2Nc3ccccc3-c3cc(C)nn32)c1O (stereo unspecified)	1%	0.0004µM*[quencher]	-16%	-30%	-12%
COc1ccc(N2CCN(C(=O)C(=O)c3c(C)n(C)c4ccccc34)CC2)cc1	15%	-1%	-13%	-14%	-5%
COC(=O)c1ccc(Nc2nc(-c3ccccc3Cl)nc3ccccc23)cc1	13µM*	-4%	11%	u	11%
CCn1c(N)c(C(=O)NCC2CCCO2)sc1=S (stereo unspecified)	u	-2%	35µM*	-16%	1%
O=[N+]([O-])c1cc2oc3c(c2c(C=NCc2ccncc2)c1O)CCCC3	u	-10%	10µM*	u	-4%
O=[N+]([O-])C(CO)(CO)CO	x	-5%[201 µM]	x	x	-3%[201 µM]
CN1C(=O)/C(=C/c2cn(CC(=O)NCc3ccco3)c3ccccc23)NC1=S	u	-1%	13µM*	u	7%
CC(=C\c1ccccc1)/C=C1/SC(=S)N(C(C(=O)O)C(C)C)C1=O (stereo unspecified)	-10%	-1%	25µM*	-13%	-14%
CCc1ccc(C2CC(=O)N3CN(c4ccccc4)CSC3=C2C#N)cc1 (stereo unspecified)	u	0%	32µM*	u	2%
CC(=O)c1ccc(NC(=S)NC(C)c2ccc(Cl)cc2Cl)cc1 (stereo unspecified)	32µM*	-1%	9%	14µM*[quencher]	-4%
OC[C@@H]1[C@@H](c2ccccc2)C(c2ccc(F)cc2)=NN1c1ccccc1	u	1%	u	10µM*[quencher]	11%
CN(C)c1ccc(NC(=O)c2sc(SCC(=O)Nc3nccs3)nc2N)cc1	11%	-6%	4µM*	14µM*[quencher]	3%
CN(/C=C1/C(=O)CNC1=O)CCO	-2%	-2%	u	-12%	7%
CCn1c2ccccc2c2cc(C3C(C#N)=C(N)Oc4n[nH]c(COC)c43)ccc21 (stereo unspecified)	-17%	-4%	16µM*	u	-10%
